Reference: PubChem BioAssay (NCI)
About 83,000 compounds went through this panel and 20% of them were active in at least one assay; those are over-represented in the sample as a whole.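 How to read the values: 0–100, growth inhibition (40 = 60% inhibited); 0, no net growth; -100 to 0, cell death (-40 = 40% of starting cells died; -100 = all dead).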 Calls of active or inactive are those of the source. How the source made its calls: active means growth percent below 10; inactive means the rest.

Key:
Test in all cases: NCI-60 one-dose screen, 48 h (100 = growth as untreated, 0 = no growth, -100 = all killed)
Details in all cases: 10 µM unless noted
[1] = test system: HCT-15 colon
[2] = test system: HT29 colon
[3] = test system: SNB-75 CNS
[4] = test system: SNB-19 CNS
[5] = test system: U251 CNS
[6] = test system: PC-3 prostate
[7] = test system: SK-MEL-5 melanoma
[8] = test system: UACC-62 melanoma
[9] = test system: LOX IMVI melanoma
[10] = test system: SK-MEL-28 melanoma
[11] = test system: SK-MEL-2 melanoma
[12] = test system: EKVX NSCLC
[13] = test system: SN12C renal
[14] = test system: UO-31 renal
[15] = test system: TK-10 renal
[16] = test system: ACHN renal
[17] = test system: CAKI-1 renal
[18] = test system: A498 renal
[19] = test system: CCRF-CEM leukemia
[20] = test system: MOLT-4 leukemia

Measured: growth

CCCNNC(=O)c1ccc(CNC(=O)/C=C/c2ccccc2)cc1
active: [8] 7.16% [2.5 µM] | [15] -0.401% [2.5 µM] | [18] -18.4% [2.5 µM]
inactive: [1] 50.4% [2.5 µM] | [2] 10.8% [2.5 µM] | [3] 71.7% [2.5 µM] | [4] 54.5% [2.5 µM] | [5] 37.7% [2.5 µM] | [6] 43% [2.5 µM] | [7] 28.8% [2.5 µM] | [9] 21.6% [2.5 µM] | [10] 36% [2.5 µM] | [11] 45% [2.5 µM] | [12] 55.2% [2.5 µM] | [13] 52.8% [2.5 µM] | [14] 22.4% [2.5 µM] | [16] 10.1% [2.5 µM] | [17] 23.1% [2.5 µM] | [19] 27.3% [2.5 µM] | [20] 15.3% [2.5 µM]

C=CCOC(=O)C1=C(C)N(CC)C(=O)N(CC)C1c1c(Cl)n(C)c2ccccc12 (stereo not given)
active: [19] -9.42%
inactive: [1] 78.4% | [2] 82.3% | [3] 81.6% | [4] 75.6% | [5] 88.3% | [6] 50.4% | [7] 96.5% | [8] 59.4% | [9] 52.8% | [10] 99.2% | [11] 95.6% | [12] 75.5% | [13] 89% | [14] 64.6% | [15] 94.1% | [16] 56.9% | [17] 32.8% | [18] 82.5% | [20] 89.3%

COc1ccc(/C=N/NC(=O)Cn2nnc3ccccc32)cc1
inactive: [1] 104% | [2] 105% | [3] 90.6% | [4] 101% | [5] 102% | [6] 95.9% | [7] 110% | [8] 84.6% | [9] 106% | [10] 102% | [11] 100% | [12] 101% | [13] 86.6% | [14] 77.8% | [15] 111% | [16] 94.6% | [17] 90.4% | [18] 98.4% | [19] 106% | [20] 93%

COc1ccc(/C=C2/CCc3cc4ccc(OC)cc4[o+]c32)c(O)c1
inactive: [2] 29.6% | [3] 90.9% | [4] 63.1% | [5] 69.4% | [7] 67.8% | [8] 47.5% | [10] 47.8% | [11] 85.6% | [12] 75.7% | [13] 13.6% | [15] 135% | [16] 34.3% | [17] 81% | [18] 94.9%
active: [1] 4.44% | [6] 8.84% | [9] 7.79% | [14] -28.7% | [19] 9.94% | [20] 0.523%

O=c1oc2ccccc2cc1-c1nn(-c2ccccc2)cc1/C=N/Nc1nc(-c2ccccc2)c(N=Nc2ccccc2)s1
inactive: [1] 41.9% | [2] 31.5% | [3] 26.6% | [4] 85.1% | [5] 47.6% | [6] 82.1% | [7] 79.7% | [8] 59.8% | [9] 70% | [10] 89% | [11] 64.9% | [12] 82.3% | [13] 103% | [14] 73.4% | [15] 95.1% | [16] 92.9% | [17] 62.8% | [18] 70.2% | [19] 69.7% | [20] 53.5%

c1ccc(-c2nc(N3CCNCC3)c3oc(-c4ccccc4)nc3n2)cc1
active: [1] -75.6% | [2] -26.2% | [3] -95.9% | [4] -27.9% | [5] -57% | [6] -27.9% | [7] -93.3% | [8] -82% | [9] -81.9% | [10] -95% | [11] -34.1% | [12] -68.4% | [13] -82.1% | [14] -99.8% | [15] -71.3% | [16] -100% | [17] -94% | [19] -31.1% | [20] -24.9%
inactive: [18] 88.2%

Nc1ncc(-c2ccc3ncnc(N4CCc5cc(F)c(Cl)cc54)c3c2)cc1C(F)(F)F
inactive: [1] 17.9% | [2] 20.4% | [4] 46.1% | [5] 47.8% | [6] 25.2% | [7] 37.8% | [8] 20.4% | [9] 12.7% | [10] 38.3% | [11] 27.7% | [12] 14.8% | [13] 24.8% | [16] 17.2% | [19] 28.2%
active: [3] -14.3% | [14] -2.54% | [15] 9.32% | [17] -8.15% | [18] -50.2% | [20] 8.68%

Cc1cc(N2CCOCC2)nc(N(CCCNc2ccnc3cc(Cl)ccc23)Cc2ccc3c(c2)OCO3)n1
active: [1] -31.6% | [2] -61% | [3] -43.3% | [5] -47.6% | [7] -37.2% | [8] -18.4% | [9] -90.8% | [10] -42.6% | [11] -18.5% | [12] 3.49% | [14] -32.3% | [15] -66% | [16] -86.2% | [18] -31.5% | [19] -5.56% | [20] -36.2%
inactive: [4] 40.6% | [6] 15.9% | [13] 21% | [17] 35.2%

Cc1[nH]c(C2CC(c3ccc(C(F)(F)F)c(F)c3)=NN2C)c(C)c1C(=O)NCC(F)(F)F (stereo not given)
inactive: [1] 92.2% | [2] 102% | [3] 96.9% | [4] 91.9% | [5] 96.8% | [6] 98.1% | [7] 93.6% | [8] 82.3% | [9] 93.1% | [10] 101% | [11] 107% | [12] 87.7% | [13] 93.1% | [14] 72% | [15] 116% | [16] 99.3% | [17] 81.1% | [18] 30.8% | [19] 93.6% | [20] 72.9%

[2H]C([2H])([2H])Oc1c(F)cccc1/C=C/C(=O)/C=C(O)/C=C/c1cccc(F)c1OC([2H])([2H])[2H]
inactive: [1] 81.4% | [2] 103% | [3] 114% | [4] 94.4% | [5] 87.8% | [6] 88.4% | [7] 101% | [8] 92% | [9] 85.8% | [10] 98.1% | [11] 101% | [12] 107% | [13] 93.4% | [14] 97.8% | [15] 114% | [16] 104% | [17] 103% | [18] 109% | [19] 90.9% | [20] 77.7%

CC(=O)CC(=O)c1ccccc1.[Cu+2]
active: [19] -10.7%
inactive: [1] 94.3% | [2] 106% | [3] 121% | [4] 96.6% | [5] 105% | [6] 96.8% | [7] 82.8% | [8] 95.8% | [9] 83.9% | [10] 105% | [11] 107% | [12] 99.4% | [13] 105% | [14] 94.5% | [15] 103% | [16] 104% | [17] 101% | [18] 141% | [20] 91.7%

CCCCCCCCNc1ncnc2c1ncn2Cc1nnc2c3ccccc3c(Cl)nn12
inactive: [1] 32.8% | [2] 44.1% | [3] 37.6% | [4] 56.2% | [5] 44.8% | [6] 36.5% | [7] 39.3% | [8] 29.9% | [9] 12.8% | [10] 62.9% | [11] 16.7% | [12] 57.3% | [13] 29.7% | [14] 23.6% | [15] 43.8% | [16] 28.5% | [17] 16.7% | [18] 69.8% | [19] 24.2% | [20] 12.3%

COc1cc(/C=C2\CN(S(=O)(=O)c3ccc(C)cc3)C/C(=C\c3cc(CN4CCCC4)c(O)c(OC)c3)C2=O)cc(CN2CCCC2)c1O
active: [1] -2.28% | [2] -60.7% | [5] -74.5% | [6] -20.2% | [7] -17.5% | [9] -92.5% | [12] 0.183% | [13] -56.1% | [14] 4.71% | [16] 1.63% | [19] -5.62% | [20] -8.53%
inactive: [3] 34.3% | [4] 15.6% | [8] 34.3% | [10] 10.3% | [11] 14.4% | [15] 24.7% | [17] 23.9% | [18] 40.9%
